12 compounds from PubChem BioAssay (NCI) can be followed below.

Molecules are shown by their SMILES. Compounds without any hit were thinned out: in the full panel of roughly 83,000, 20% have a hit.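 A percent growth of 40 corresponds to 60% growth inhibition; 0 means no net growth; -100 means all cells died. Active threshold: below 10.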 Values without a mark were called inactive. Active and inactive are the calls of the source.

Test systems include DU-145 prostate; MALME-3M melanoma; MDA-MB-231 breast; RXF 393 renal; SF-268 CNS; SF-295 CNS; SF-539 CNS; UACC-257 melanoma; M14 melanoma; HCT-15 colon; HT29 colon; SNB-75 CNS; SNB-19 CNS; PC-3 prostate; SK-MEL-5 melanoma; UACC-62 melanoma; LOX IMVI melanoma; SK-MEL-28 melanoma; U251 CNS.
Holding throughout (test): NCI-60 one-dose screen, 48 h (100 = growth as untreated, 0 = no growth, -100 = all killed)
What all share (conditions): 10 µM unless noted

Take `Oc1cccc(Nc2nccc(-c3ccc4ccccc4c3)n2)c1`: the growth is 27.3% in the assay on DU-145 prostate; 68% with MALME-3M melanoma; 37.2% in the assay on MDA-MB-231 breast; 37.8% with RXF 393 renal; 47.3% with SF-268 CNS; 25.2% with SF-295 CNS. Also, the growth with SF-539 CNS is 11%; in the assay with UACC-257 melanoma, 47.3%; with M14 melanoma it was 8.25% (active); in the assay on HCT-15 colon, 22.2%; with HT29 colon, 56.8%; in the assay on SNB-75 CNS, 23.3%. Besides, the growth with SNB-19 CNS was 28.7%; in the assay with PC-3 prostate, 28.1%; in the assay with SK-MEL-5 melanoma, 32.5%; in the assay with UACC-62 melanoma it was 32.9%; with LOX IMVI melanoma, 32.5%; in the assay on SK-MEL-28 melanoma it was 49.5%.
Take `C[C@@H]1CC[C@@H]2[C@@H]1[C@H](OC(=O)/C=C/c1ccccc1)[C@]1(c3ccccc3)C[C@@H](OC(=O)CO)[C@@]2(C)O1`: the growth in the assay on DU-145 prostate was 102%; with MALME-3M melanoma it was 108%; with MDA-MB-231 breast it was 97.2%; with RXF 393 renal, 60.6%; in the assay on SF-268 CNS it was 52.5%; in the assay on SF-295 CNS, 96.4%. Besides, the growth in the assay on SF-539 CNS is 102%; with UACC-257 melanoma, 86%; in the assay with M14 melanoma, 105%; with HCT-15 colon, 97.7%; in the assay with HT29 colon, 92.2%; with SNB-75 CNS, 90.2%. In addition, the growth with SNB-19 CNS was 96%; in the assay with PC-3 prostate, 80.5%; in the assay on SK-MEL-5 melanoma, 94.8%; in the assay with UACC-62 melanoma it was 75.4%; in the assay on LOX IMVI melanoma it was 97.8%; with SK-MEL-28 melanoma it was 101%.
`Oc1ccc(Nc2nccc(-c3ccc4ccccc4c3)n2)cc1`: the growth with DU-145 prostate is 55.5%; with MALME-3M melanoma it was 59.8%; with MDA-MB-231 breast it was 30.5%; with RXF 393 renal it was 60.3%; with SF-268 CNS it was 47.4%; with SF-295 CNS, 61.4%. For the same compound, the growth in the assay with SF-539 CNS was 37%; with UACC-257 melanoma, 26.7%; in the assay with M14 melanoma it was 11.1%; in the assay with HCT-15 colon, 16.9%; in the assay on HT29 colon it was 39.3%; with SNB-75 CNS it was 36%. The growth with SNB-19 CNS was 50.9%; in the assay with PC-3 prostate, 48.6%; in the assay on SK-MEL-5 melanoma, 39.8%; in the assay on UACC-62 melanoma, 39.4%; with LOX IMVI melanoma, 27.1%; in the assay on SK-MEL-28 melanoma, 50.6%.
With `CCN1CCN(Cc2ccc(NC(=O)Nc3nc4ccc(Oc5ccnc(C(=O)NC)c5)cc4s3)cc2C(F)(F)F)CC1`, the growth with DU-145 prostate is -16.1% (active); in the assay with MALME-3M melanoma, -68% (active); in the assay with MDA-MB-231 breast, -78.4% (active); in the assay on RXF 393 renal, -88.4% (active); in the assay with SF-268 CNS, -47.3% (active); in the assay with SF-295 CNS, -23.9% (active). Moreover, the growth is -85.2% (active) in the assay with SF-539 CNS; -49.2% (active) in the assay on UACC-257 melanoma; -76.2% (active) with M14 melanoma; -55.8% (active) in the assay on HCT-15 colon; 1.79% (active) with HT29 colon; -87.4% (active) in the assay with SNB-75 CNS. For the same compound, the growth with PC-3 prostate is -63.3% (active); in the assay on SK-MEL-5 melanoma it was 19.8%; with UACC-62 melanoma it was -92.7% (active); with LOX IMVI melanoma it was -78.9% (active); with SK-MEL-28 melanoma it was -85.2% (active).
As to `CN(C)CCOc1ccc(-c2nc3ccc(-c4nc5ccc(N6CCN(C)CC6)cc5[nH]4)cc3[nH]2)cc1`, the growth with DU-145 prostate was 82.4%; in the assay with MALME-3M melanoma it was 24.1%; in the assay with MDA-MB-231 breast, 73.4%; in the assay with RXF 393 renal, 48.3%; in the assay on SF-268 CNS it was 65.8%; in the assay on SF-295 CNS, 54.6%. The growth with SF-539 CNS is 49.8%; in the assay on UACC-257 melanoma, 41.2%; in the assay on M14 melanoma, 51.3%; with HCT-15 colon it was 101%; in the assay on HT29 colon, 42.4%; in the assay with SNB-75 CNS, 89.8%. In addition, the growth in the assay with SNB-19 CNS was 69.4%; in the assay with PC-3 prostate, 76.2%; in the assay with SK-MEL-5 melanoma it was 37.5%; in the assay on UACC-62 melanoma, 2.8% (active); in the assay on LOX IMVI melanoma, 67.9%; with SK-MEL-28 melanoma, 45.3%.
Regarding `CN1C2CCC1/C(=C\c1ccc(Cl)cc1)C1=C2[C@@H](c2ccc(Cl)cc2)C(C#N)=C(N)O1` (stereo not given in full), the growth in the assay on DU-145 prostate was 94.5%; in the assay on MALME-3M melanoma, 88%; in the assay on MDA-MB-231 breast it was 104%; in the assay with RXF 393 renal, 68.8%; with SF-268 CNS it was 85%; in the assay on SF-295 CNS, 97.8%. Moreover, the growth with SF-539 CNS is 94.2%; in the assay with UACC-257 melanoma it was 85.9%; in the assay on M14 melanoma, 95.2%; in the assay on HCT-15 colon it was 71.9%; with HT29 colon, 65.2%; in the assay on SNB-75 CNS, 92.4%. For the same compound, the growth in the assay with SNB-19 CNS was 99.8%; in the assay with PC-3 prostate, 82.4%; with SK-MEL-5 melanoma, 88.9%; with UACC-62 melanoma it was 75.7%; in the assay on LOX IMVI melanoma it was 91.7%; with SK-MEL-28 melanoma, 80%.
As to `COc1ccc(-c2cn3c(-c4ccc(OC)cc4)cnc3c(Oc3ccc4c(C)cc(=O)oc4c3)n2)cc1`, the growth in the assay on DU-145 prostate was 29.5%; in the assay on MALME-3M melanoma it was 26.7%; with MDA-MB-231 breast, 6.29% (active); in the assay with RXF 393 renal, -20.8% (active); in the assay on SF-268 CNS it was 65.7%; in the assay with SF-295 CNS, 23.3%. The growth with SF-539 CNS is -21.1% (active); in the assay on UACC-257 melanoma, 29.2%; with M14 melanoma, 38.6%; in the assay on HCT-15 colon, 63.4%; in the assay with HT29 colon, 25.4%; in the assay with SNB-75 CNS, 14.3%. The growth is 22.6% in the assay with U251 CNS; 17.7% with PC-3 prostate; 28.6% in the assay on SK-MEL-5 melanoma; 50.1% with UACC-62 melanoma; 8.02% (active) in the assay with LOX IMVI melanoma; -17.4% (active) in the assay on SK-MEL-28 melanoma.
As to `O=C(CCN1CCOCC1)Nc1ccc(Cn2nnc3c2C(=O)c2nnn(Cc4ccc(NC(=O)CCN5CCOCC5)cc4)c2C3=O)cc1`, the growth in the assay on DU-145 prostate is 60.6%; in the assay with MALME-3M melanoma, -69.9% (active); in the assay on MDA-MB-231 breast, -4.23% (active); in the assay with RXF 393 renal, 65.5%; in the assay on SF-268 CNS, 1.49% (active); in the assay on SF-295 CNS it was 50.8%. Further, the growth in the assay on UACC-257 melanoma is -80.5% (active); in the assay with M14 melanoma, 35.9%; in the assay with HCT-15 colon, 93.6%; with HT29 colon, 1.57% (active); with SNB-75 CNS it was -86.7% (active); in the assay on SNB-19 CNS, 27.1%. The growth with U251 CNS is -58.7% (active); in the assay on PC-3 prostate it was 17.7%; in the assay with SK-MEL-5 melanoma, -72.9% (active); in the assay with UACC-62 melanoma it was -17.3% (active); with LOX IMVI melanoma it was -21.9% (active); in the assay with SK-MEL-28 melanoma, 31.7%.
`CC1(C)CC(=O)C(c2c(-c3ccccc3)[nH]c3[nH]c(=S)[nH]c(=O)c23)=C(O)C1`: the growth was 124% in the assay on DU-145 prostate; 112% in the assay with MALME-3M melanoma; 101% with MDA-MB-231 breast; 115% in the assay on RXF 393 renal; 106% in the assay with SF-268 CNS; 152% in the assay with SF-295 CNS. For the same compound, the growth in the assay on UACC-257 melanoma is 80.2%; with M14 melanoma, 107%; in the assay on HCT-15 colon, 112%; in the assay with HT29 colon, 106%; with SNB-75 CNS it was 107%; in the assay on SNB-19 CNS, 93%. The growth with U251 CNS was 105%; in the assay on PC-3 prostate, 83%; with SK-MEL-5 melanoma, 108%; in the assay on UACC-62 melanoma, 92.4%; in the assay on LOX IMVI melanoma it was 111%; with SK-MEL-28 melanoma it was 110%.
`COCCOc1ccc(-c2nc3ccc(-c4nc5ccc(N6CCN(C)CC6)cc5[nH]4)cc3[nH]2)cc1`: the growth is 29.7% in the assay with DU-145 prostate; -38.9% (active) in the assay with MALME-3M melanoma; 8.21% (active) in the assay on MDA-MB-231 breast; -62.8% (active) in the assay on RXF 393 renal; 7.43% (active) with SF-268 CNS; 48.4% in the assay on SF-295 CNS. For the same compound, the growth is -30.7% (active) with SF-539 CNS; 8.32% (active) with UACC-257 melanoma; 1.05% (active) with M14 melanoma; 85.9% in the assay on HCT-15 colon; 4.98% (active) in the assay on HT29 colon; -21.2% (active) in the assay with SNB-75 CNS. The growth in the assay with SNB-19 CNS was 7.61% (active); in the assay on PC-3 prostate, 22.5%; in the assay on SK-MEL-5 melanoma, 11.2%; with UACC-62 melanoma it was -39.9% (active); in the assay on LOX IMVI melanoma it was -72.5% (active); in the assay with SK-MEL-28 melanoma, -39.2% (active).
As to `C[C@@H]1CC[C@@H]2[C@@H]1[C@H](OC(=O)/C=C/c1ccccc1)[C@]1(C3CCCCC3)C[C@@H](OC(=O)CO)[C@@]2(C)O1`, the growth was 81.5% in the assay with DU-145 prostate; 104% in the assay with MALME-3M melanoma; 84.7% in the assay with MDA-MB-231 breast; 26.9% in the assay on RXF 393 renal; 32.1% in the assay on SF-268 CNS; 87.5% in the assay on SF-295 CNS. Moreover, the growth in the assay with SF-539 CNS was 89.6%; in the assay on UACC-257 melanoma it was 67.8%; in the assay with M14 melanoma, 89.9%; with HCT-15 colon it was 66.2%; with HT29 colon, 38.4%; in the assay with SNB-75 CNS, 88.4%. In addition, the growth is 88.2% in the assay with SNB-19 CNS; 22.8% in the assay with PC-3 prostate; 85.9% in the assay on SK-MEL-5 melanoma; 73.3% in the assay on UACC-62 melanoma; 76% in the assay with LOX IMVI melanoma; 83.8% in the assay with SK-MEL-28 melanoma.
Turning to `O=C1C=CC(=O)c2c1nc1n2CCCC1`, the growth in the assay on DU-145 prostate was 63.2%; in the assay with MALME-3M melanoma, -71.2% (active); with MDA-MB-231 breast, 89.9%; in the assay on RXF 393 renal, 96.5%; in the assay with SF-268 CNS, 83.5%; in the assay on SF-295 CNS, 95.8%. Moreover, the growth in the assay with SF-539 CNS was 74.9%; in the assay on UACC-257 melanoma it was 84.8%; in the assay on M14 melanoma it was 29.9%; in the assay with HCT-15 colon it was 103%; in the assay with HT29 colon it was 35.5%; in the assay with SNB-75 CNS, 131%. In addition, the growth in the assay on SNB-19 CNS is 63.9%; with PC-3 prostate, 89.7%; in the assay with SK-MEL-5 melanoma, 22%; in the assay with UACC-62 melanoma, 71.4%; with LOX IMVI melanoma it was 48.8%; in the assay on SK-MEL-28 melanoma, 68.3%.
